# TIM10 inh: growth inhibitors of isogenic TIM10 control yeast, primary screen, counter-screen for tim10-1 yeast inhibitor project, luminescence, uHTS | S. cerevisiae TIM10 strain growth, BacTiter-Glo luminescence, 24 h | inhibition, % at 10 µM | hit rate 1.4% among 330,000;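 active means inhibition of 40% or more at the single tested concentration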;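 further: wild-type TIM10 isogenic control strain grown at permissive 25 °C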
# NALP1 inh: NALP1 inflammasome inhibitors in reconstituted yeast, colorimetric, S. cerevisiae, triplicate retest; S. cerevisiae NALP1/ASC/caspase-1 growth, X-gal OD620, 72 h; inhibition, % at 10 µM; hit rate 0.61% among 280,000; in the data active means inhibition mostly above about 24%, no sharp cut-off; inactive means mostly below about 32%
# NLRP3 yeast inh: NALP3 inflammasome inhibitors in reconstituted yeast, primary screen, luminescence, uHTS | Yeast reconstituted NLRP3/ASC/caspase-1, beta-gal luminescence, 24 h | inhibition, % at 10 µM | hit rate 0.39% among 330,000 | AID 2825, 2010;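 active means inhibition of 50% or more; inactive means inhibition below 50%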;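 further: plate controls were induced DMSO wells for no effect and uninduced yeast grown without galactose for full effect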
# tim23-1 inh: growth inhibitors of tim23-1 mutant yeast, primary screen, luminescence, uHTS | S. cerevisiae tim23-1 growth, BacTiter-Glo luminescence, 24 h | inhibition, % at 20 µM | hit rate 1.3% among 330,000 | AID 463212, 2010;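 active means growth inhibition of the mutant yeast at or above 50%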;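 further: temperature-sensitive mutant grown at 25 °C; plate controls were DMSO-treated mutant yeast for no effect and medium wells lacking yeast for full effect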
# tim10-1 inh: growth inhibitors of tim10-1 mutant yeast, primary screen, luminescence, uHTS; hit rate 2.2% among 330,000; S. cerevisiae tim10-1 ts strain growth, BacTiter-Glo, 24 h; inhibition, % at 20 µM; AID 463190, 2010;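 active means inhibition of at least 40%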;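 further: mutant grown at 25 °C; 0% = DMSO wells with yeast and 100% = wells holding no yeast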
# tim10-1 confirm: growth inhibitors of tim10-1 mutant yeast, confirmation, single concentration, luminescence, S. cerevisiae. shares compounds with tim10-1 inh. S. cerevisiae tim10-1 ts strain growth, BacTiter-Glo, 24 h. inhibition, % at 20 µM. hit rate 56% among 7,400;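 active means inhibition of yeast growth at or above a set limit in either of two repeat tests at 20 µM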;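 further: tim10-1 mutant grown at permissive 25 °C to find synthetic lethal compounds; 0% = DMSO yeast wells and 100% = medium wells without yeast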
# * = called active by the depositor; . = not tested or not shown. This is a sample that favours compounds with a hit; in the whole collection about 4% have one here.
SMILES,TIM10 inh,NALP1 inh,NLRP3 yeast inh,tim23-1 inh,tim10-1 inh,tim10-1 confirm
COc1ccc(S(=O)(=O)Cc2ccc(C(=O)N3CCN(c4cc(C)ccc4C)CC3)o2)cc1,12,4,8,29,45*,-5
O=C(Nc1ccc(Cl)cn1)C1CCN(c2ncnc3c2nc2n3CCCCC2)CC1,24,22,20,26,50*,19
CSCCC(NC(=O)c1ccccc1)C(=O)NCCc1ccccc1 (stereo not given),-4,12,19,19,13,.
CC1(C)CC(=O)C=C(NCc2ccc(Cl)c(Cl)c2)C1,22,12,3,25,24,.
Cc1cc(-c2ccc(C)c(S(=O)(=O)N3CCN(c4ccccn4)CC3)c2)on1,18,13,20,39,42*,32*
Cc1noc(C)c1CNCc1ccccc1,6,22,7,21,42*,7
O=C(NNC(=S)Nc1cccc(C(F)(F)F)c1)c1cccc(Cl)c1,36,15,12,41,50*,46*
Cc1ccc(-n2nc3cc(C)c(N)cc3n2)cc1,24,10,2,21,41*,20
CC(C)c1cc(-c2cc(C(=O)NCc3ccccc3)on2)nc(NCC2CC2)n1,16,6,31,48,44*,29
CCCCNC(=S)N1CCn2cccc2C1c1ccc(F)cc1 (stereo not given),15,1,1,-2,44*,21
CCCCn1c(N)c(N(CC(C)C)C(=O)c2cc(Cl)nc3ccccc23)c(=O)[nH]c1=O,9,.,17,15,3,.
O=[N+]([O-])c1cc(S(=O)(=O)N2CCCCC2)ccc1NCCCN1CCOCC1,-8,-22,9,7,0,.
O=C(CSc1nc(-c2ccc(F)cc2)cc(C(F)(F)F)n1)NCc1ccco1,-22,17,16,-13,12,.
C=CCn1c(Cc2cccs2)nnc1SCC(=O)c1cccc(Br)c1,14,0,3,31,41*,24
CCC(=O)Nc1ccc2c(c1)N(C(C)=O)c1ccccc1CC2,5,20,11,-3,8,.
CCOC(=O)N1CCN(Cc2cc(Cl)c3cccnc3c2O)CC1,-8,17,36,44,47*,12
CCOc1cc(-c2cc(-c3ccc(C)cc3)nc(N)c2C#N)ccc1O,33,10,27,22,42*,26
CC(C)(C)c1ccc(C(=O)N2CCN(C(=O)c3cccs3)CC2)cc1,14,.,22,31,21,.
O=C(Cn1c(-c2ccccc2)noc1=O)Nc1ccc(S(=O)(=O)N2CCOCC2)cc1,3,23,5,2,8,.
COC(=O)c1ccc(CSc2nc3ccc(S(=O)(=O)N4CCOCC4)cc3[nH]2)cc1,15,16,11,16,17,.
CCCNC(=S)Nc1ccc(Nc2ccccc2)cc1,1,-4,25,25,42*,24
COc1cccc(Nc2ncccc2C(=O)Nc2ccccc2)c1,26,3,34,43,53*,38*
CCOC(=O)c1c(CSc2ccc(C)cc2)oc2ccc(O)cc12,-10,11,28,16,40,4
CSCCC(NC(=O)c1ccccc1Br)C(=O)NC(C)CCc1ccccc1 (stereo not given),4,12,-3,1,76*,0
CCCC(=O)NC(=S)Nc1ccc(Cl)cn1,39,12,20,47,45*,32*
SMILES,TIM10 inh,NALP1 inh,NLRP3 yeast inh,tim23-1 inh,tim10-1 inh,tim10-1 confirm
Brc1ccc(-c2ccc(C3Nc4cccc5cccc(c45)N3)o2)cc1,1,.,28,29,28,.
COc1cc2c(cc1OC)C(c1cccc(Br)c1)CC(=O)N2 (stereo not given),1,5,5,11,-2,.
CCOC(=O)c1sc2c(c1C)c(=O)n(CCO)c(=O)n2Cc1ccccc1,-3,3,18,39,35,.
Cc1cc(C(=O)N2CCc3c([nH]c4ccccc34)C2c2cccc(Cl)c2)nn1C (stereo not given),17,-4,10,35,-5,.
Cn1nccc1C(=O)N1CCN(c2ccccc2F)CC1,-3,22,8,2,21,.
O=C(c1cc(S(=O)(=O)N2CCOCC2)ccc1Cl)N1CCc2ccccc2C1,12,11,7,17,12,.
O=C(c1cc(Cl)ccc1F)N1CCCC(Nc2ccc3c(c2)OCCO3)C1 (stereo not given),11,32,20,25,12,.
CCCN(CC(=O)Nc1ccccc1C)C(=O)c1ccc2ccccc2n1,-7,.,16,12,19,.
O=C(OCc1nc2ccccc2s1)C1CCN(S(=O)(=O)c2cccs2)CC1,34,6,19,39,48*,25
CN(C)c1ccc(/C=N/n2c(-c3cccnc3)n[nH]c2=S)cc1,8,3,7,7,13,.
CCOC(=O)c1ccc(NC(=O)C2COc3ccccc3O2)cc1 (stereo not given),-4,10,32,38,22,.
O=c1c(Cl)c(N2CCN(c3ccc(F)cc3)CC2)cnn1C12CC3CC(CC(C3)C1)C2,30,34,11,38,48*,29
CSc1ccccc1C(=O)N1CCCC(CCC(=O)NCc2ccc(F)c(F)c2)C1 (stereo not given),-7,4,4,-6,4,.
O=C(CCNc1ccc(F)cc1)c1cccc([N+](=O)[O-])c1,15,41,15,13,40*,43*
C=CCOCCN1C(=O)C2C(c3ccccc3)C=CC(c3ccccc3)C2C1=O (stereo not given),25,25,8,41,41*,24
COc1ccc(CNC(=S)NC2CCCC2)cc1,15,23,13,12,7,.
COc1ccc(C(=O)NNC(=O)CCn2nnc(-c3ccc(Cl)cc3)n2)cc1OC,-12,8,9,-2,-16,.
Cc1ccc(C)c2c1[nH]c1ccccc12,31,8,29,25,41*,38*
CCOC(=O)/C(C#N)=C\c1cn(C)c2ccccc12,22,11,21,20,41*,15
CC(C)(C)c1csc(NC(=O)c2c(F)c(F)c(F)c(F)c2F)n1,16,.,21,43,41*,24
CSc1nc(-c2ccco2)nn1C(=O)c1ccc(C)cc1,20,6,17,31,34,.
Clc1ccc(Cn2ncc3c(N4CCCCC4)ncnc32)c(Cl)c1,22,13,15,47,43*,27
CCc1nc2cc(Cl)c(Cl)cc2[nH]1,32,36,29,27,41*,37*
c1ccc(CSc2nnc(Cc3ccccc3)o2)cc1,6,9,10,16,21,.
CCOCCc1c(O)nc(SCC)[nH]c1=O,-19,.,9,-5,9,.
CCOC(=O)c1ccc(NC(=O)CC2OCCN(CC)C2=O)cc1 (stereo not given),34,2,21,35,50*,62*

# Compound activity from PubChem.
